PubChem BioAssay AID1159580 (chemical genetic matrix, 2015)
Screen size: about 5,500 compounds; about 2,000 (36%) were called active. Roughly 18% stayed inconclusive and do not appear here. Some of the results follow. A number with no mark means an inactive call. Cut-off read from the data, not from the text of the source: active = normalized growth mostly below about 0.91 (no sharp cut-off); inconclusive = no clear call, values can overlap the other calls; inactive = mostly above about 0.92.

Assay: chemical genetic growth profiling, strain panel (AID 1159580);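 note: tested at 20 µM; growth read once vehicle control cultures reached saturation at 30 °C; 1 = growth at the plate median or of vehicle wells; lower values mean less growth of the strain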
Settings: S. cerevisiae deletion strains, growth OD

Question: Which results are given for `CC(C)c1ccc2c(c1O)CC[C@H]1C3=C(CC[C@]21C)C(=O)OC3`?
Answer: normalized growth (locus YJL187C, strain SWE1, active compounds read low): 0.985; normalized growth (locus YJR043C, strain POL32, active compounds read low): 0.865; normalized growth (locus YJR066W, strain TOR1, active compounds read low): 0.898; normalized growth (locus YJR075W, strain HOC1, active compounds read low): 0.866 (active); normalized growth (locus YKL009W, strain mrt4, active compounds read low): 0.935; normalized growth (locus YKL068W, active compounds read low): 0.946; normalized growth (locus YKL085W, strain MDH1 (second series), active compounds read low): 0.918 (active); normalized growth (locus YKL085W, strain MDH1, active compounds read low): 0.918 (active); normalized growth (locus YKL160W, strain elf1, active compounds read low): 0.956; normalized growth (locus YKR001C, strain vps1, active compounds read low): 0.834 (active); normalized growth (locus YKR026C, strain gcn3, active compounds read low): 0.931; normalized growth (locus YKR091W, strain srl3, active compounds read low): 0.967; normalized growth (locus YLL001W, strain dnm1, active compounds read low): 0.967; normalized growth (locus YLL026W, active compounds read low): 0.962; normalized growth (locus YLL041C, strain sdh2, active compounds read low): 0.97; normalized growth (locus YLR027C, strain aat2, active compounds read low): 0.964; normalized growth (locus YLR039C, strain RIC1, active compounds read low): 0.628 (active); normalized growth (locus YLR058C, strain SHM2, active compounds read low): 0.911; normalized growth (locus YLR102C, strain apc9, active compounds read low): 0.954; normalized growth (locus YLR113W, strain HOG1, active compounds read low): 0.909; normalized growth (locus YLR221C, strain rsa3, active compounds read low): 0.96; normalized growth (locus YLR258W, strain gsy2, active compounds read low): 0.951; normalized growth (locus YLR262C, strain YPT6 (second series), active compounds read low): 0.816 (active); normalized growth (locus YLR262C, strain YPT6, active compounds read low): 0.667; normalized growth (locus YLR268W, strain sec22, active compounds read low): 0.923; normalized growth (locus YLR320W, strain mms22, active compounds read low): 0.863 (active); normalized growth (locus YLR330W, strain CHS5, active compounds read low): 0.638 (active); normalized growth (locus YLR342W, strain FKS1 (second series), active compounds read low): 0.65 (active); normalized growth (locus YLR342W, strain FKS1, active compounds read low): 0.987; normalized growth (locus YLR357W, strain rsc2, active compounds read low): 0.991; normalized growth (locus YLR370C, strain arc18, active compounds read low): 0.965; normalized growth (locus YLR384C, strain iki3, active compounds read low): 0.967; normalized growth (locus YLR418C, strain cdc73, active compounds read low): 0.7 (active); normalized growth (locus YML016C, strain PPZ1, active compounds read low): 0.969; normalized growth (locus YML032C, strain rad52, active compounds read low): 0.912; normalized growth (locus YML120C, strain ndi1, active compounds read low): 0.968; normalized growth (locus YML124C, strain tub3, active compounds read low): 0.988; normalized growth (locus YMR058W, strain fet3, active compounds read low): 0.961; normalized growth (locus YMR078C, strain ctf18, active compounds read low): 0.923; normalized growth (locus YMR125W, strain sto1, active compounds read low): 0.949; normalized growth (locus YMR129W, active compounds read low): 0.96; normalized growth (locus YMR205C, strain PFK2, active compounds read low): 0.88; normalized growth (locus YMR223W, strain ubp8, active compounds read low): 0.91; normalized growth (locus YMR231W, strain pep5, active compounds read low): 0.975; normalized growth (locus YMR263W, strain SAP30, active compounds read low): 0.896; normalized growth (locus YMR307W, strain GAS1, active compounds read low): 0.474 (active); normalized growth (locus YNL067W, strain RPL9B, active compounds read low): 0.932; normalized growth (locus YNL071W, strain lat1, active compounds read low): 0.853 (active); normalized growth (locus YNL183C, strain NPR1, active compounds read low): 0.924; normalized growth (locus YNL209W, strain ssb2, active compounds read low): 0.972; normalized growth (locus YNL233W, strain BNI4, active compounds read low): 0.723 (active); normalized growth (locus YNL248C, strain rpa49, active compounds read low): 0.957; normalized growth (locus YNL250W, strain rad50, active compounds read low): 0.971; normalized growth (locus YNL271C, strain bni1, active compounds read low): 0.992; normalized growth (locus YNL298W, strain CLA4, active compounds read low): 0.957; normalized growth (locus YNL307C, strain MCK1, active compounds read low): 0.536 (active); normalized growth (locus YNL322C, strain KRE1 (second series), active compounds read low): 0.973; normalized growth (locus YNR049C, strain mso1, active compounds read low): 0.976; normalized growth (locus YNR052C, strain pop2, active compounds read low): 0.953; normalized growth (locus YOL012C, strain htz1): 0.499; normalized growth (locus YOL147C, strain pex11, active compounds read low): 0.933; normalized growth (locus YOR001W, strain rrp6, active compounds read low): 0.985; normalized growth (locus YOR061W, strain CKA2, active compounds read low): 0.964; normalized growth (locus YOR069W, strain VPS5, active compounds read low): 0.944; normalized growth (locus YOR070C, strain gyp1, active compounds read low): 0.956; normalized growth (locus YOR080W, strain dia2, active compounds read low): 0.986; normalized growth (locus YOR083W, strain WHI5, active compounds read low): 0.966; normalized growth (locus YOR106W, strain vam3, active compounds read low): 0.999; normalized growth (locus YOR136W, strain idh2, active compounds read low): 0.929; normalized growth (locus YOR144C, strain elg1, active compounds read low): 0.958; normalized growth (locus YOR184W, strain ser1, active compounds read low): 0.671 (active); normalized growth (locus YOR231W, strain MKK1, active compounds read low): 0.942; normalized growth (locus YOR265W, strain rbl2, active compounds read low): 0.963; normalized growth (locus YOR270C, strain vph1, active compounds read low): 0.794; normalized growth (locus YOR290C, strain snf2, active compounds read low): 0.909; normalized growth (locus YOR316C, strain cot1, active compounds read low): 0.968; normalized growth (locus YPL051W, strain arl3, active compounds read low): 0.932; normalized growth (locus YPL055C, strain LGE1, active compounds read low): 0.598 (active); normalized growth (locus YPL078C, strain atp4, active compounds read low): 0.934; normalized growth (locus YPL106C, strain sse1, active compounds read low): 0.965; normalized growth (locus YPL240C, strain hsp82, active compounds read low): 0.971; normalized growth (locus YPL241C, strain CIN2, active compounds read low): 0.911 (active); normalized growth (locus YPL256C, strain CLN2, active compounds read low): 0.876; normalized growth (locus YPR119W, strain clb2, active compounds read low): 0.951; normalized growth (locus YPR141C, strain kar3, active compounds read low): 0.965; normalized growth (locus YPR163C, strain tif3, active compounds read low): 0.794 (active); normalized growth (locus YPR167C, strain met16, active compounds read low): 0.947; normalized growth (strain wtn01, active compounds read low): 0.965
